# According to PubChem BioAssay (Tox21):
# “And” between values parts separate entries of the source, which are not always exact repeats. Equal values may be shown once. Values without a mark were called inactive. Inconclusive results are not listed. Where a call stands in place of a potency, no number is given. The source made the active and inactive calls. Unless noted, the call rests on the fitted dose curve; in most records, active means well fitted curve in the direction sought with a large enough effect in the repeat runs; inconclusive means weak or mixed curves; inactive means no such curve, though single readings can be large; an effect the other way counts as inactive or inconclusive.
# Assays:
# [1] = qHTS assay to identify small molecule agonists of H2AX (AID 1224845; active means well fitted activation curve with a large enough effect in the signal ratio in the repeat runs, not every such curve was filed as active; the % refers to the signal ratio)
# Summary of the method: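 Wild-type CHO-K1 cells, plated overnight, exposed 3hr at 37C to 15 concentrations (0.76% DMSO final). Lysed, then HTRF anti-pH2AX (S139) cryptate and anti-H2AX-d2 antibodies, 24 hr room temperature; 665/620 nm emission read.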
# [2] = qHTS assay to identify small molecule agonists of the hypoxia (HIF-1) signaling pathway (AID 1224846; active means well fitted activation curve with a large enough effect in the signal ratio in the repeat runs, not every such curve was filed as active; the % refers to the signal ratio)
# Summary of the method: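 HRE-bla ME-180 beta-lactamase reporter cells in medium with 0.5% dialyzed FBS, pre-incubated 5 h then exposed to compounds 17 h at 37C, 5% CO2; reporter induction read with CCF4-AM FRET substrate.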
# [3] = qHTS assay to identify small molecule agonists of H2AX - cell viability counter screen (AID 1224847; calls by dose curve; further: nearly all actives have a fitted effect of over 30% in size; further: potency means the concentration at half of the fitted maximal effect; on activity change, negative = cytotoxicity: top concentration of the series differs between compounds)
# Summary of the method: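 Cells plated first: CHO-K1, 1000 per well in 10% FBS medium, incubated overnight at 37C. Then 15-point compound titration added (final DMSO 0.76%) for 3 hr. Finally CellTiter-Glo added and luminescence read.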
# [4] = qHTS RealTime-Glo MT Cell Viability Assay in HepG2 cells - 24 hour (AID 1224867); further: nearly all actives have a fitted effect of over 50% in size; further: potency means the concentration at half of the fitted maximal effect
# Summary of the method: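 Luminescence read-out: viable HepG2 cells reduce a prosubstrate to a NanoLuc substrate, giving a signal proportional to live cell number. Reads taken at 0, 8, 16, 24, 32 and 40 h of compound exposure at 37 C.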
# [5] = qHTS RealTime-Glo MT Cell Viability Assay in HEK293 cells - 32 hour (AID 1224868); further: nearly all actives have a fitted effect of over 50% in size; further: potency means the concentration at half of the fitted maximal effect; on activity change, negative = cytotoxic: top concentration of the series differs between compounds
# Summary of the method: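 Nonlytic real-time viability readout: viable cells convert prosubstrate to NanoLuc substrate, giving luminescence proportional to live cell number. HEK293, 600 cells/well, compound added after 5 h, continuous culture at 37 C.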
# [6] = A CellTox Green Cytotoxicity Assay to monitor cytotoxicity in HEK293 cells - 0 hour (AID 1224869); further: nearly all actives have a fitted effect of over 50% in size
# Summary of the method: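 HEK293 cells, 600/well, were preincubated 5 hours and then exposed to compounds at 37 C for up to 40 hours. A cell-impermeant cyanine dye staining dead-cell DNA was read by fluorescence at 0, 8, 16, 24, 32 and 40 h time points.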
# [7] = qHTS RealTime-Glo MT Cell Viability Assay in HepG2 cells - 40 hour (AID 1224870); further: nearly all actives have a fitted effect of over 50% in size; further: potency means the concentration at half of the fitted maximal effect
# Summary of the method: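 HepG2 cells (600/well) mixed with RealTime-Glo MT reagent, settled 5 h at 37 C/5% CO2 before compound addition. Nonlytic NanoLuc luminescence from viable-cell prosubstrate reduction read repeatedly during 40 h treatment at 37 C.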
# [8] = qHTS assay to identify small molecule agonists of the hypoxia (HIF-1) signaling pathway - cell viability counter screen (AID 1224844; calls by dose curve; further: nearly all actives have a fitted effect of over 50% in size; further: potency means the concentration at half of the fitted maximal effect)
# Summary of the method: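 HRE-bla ME-180 cells, 2,000/well in 0.5% dialyzed FBS medium, treated 17 h at 37C with compounds. Viability read in the same wells as the bla reporter, by CellTiter-Glo luminescence after 30 min at room temperature.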
# [9] = qHTS assay to identify small molecule antagonists of the estrogen related receptor (ERR) signaling pathway from Tox21 library (AID 1224848); further: nearly all actives have a fitted effect of over 50% in size; further: potency means the concentration at half of the fitted maximal effect
# Summary of the method: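 Luminescent reporter read-out (ONE-Glo) from NTP's ERR cell line after 18 h treatment at 37 C with DMSO-dissolved Tox21 compounds; cells pre-plated 6 h beforehand at 2,000 per well.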
# [10] = qHTS assay to identify small molecule agonists of the estrogen related receptor (ERR) signaling pathway from Tox21 library (AID 1224849; calls by dose curve; further: nearly all actives have a fitted effect of over 15% in size); conditions: ERR reporter cell line, ONE-Glo luciferase, 18 h
# Summary of the method: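 ERR reporter cells (NTP line) pre-incubated 6 hours at 37 C, then exposed to compounds for 18 hours at 37 C. ONE-Glo luciferase luminescence was read after 30 minutes at room temperature.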
# [11] = at 92.4 µM (top of the series) unless noted
smiles,measurement,setting,value
COCCCOCCCOC,outcome,[1],inactive
same,outcome,[2],inactive
same,Potency,[3],inactive
same,Potency,[4],inactive
same,Potency,[5],inactive
same,Potency,[6],inactive
same,Potency,[7],inactive
NCCc1cnc[nH]1,Potency,[8],inactive
same,outcome,[1],inactive
same,Potency,[3],inactive
same,Potency,[4],inactive
same,Potency,[5],inactive
same,Potency,[7],inactive
COC(=O)CC(C)=O,Potency,[8],inactive
same,outcome,[1],inactive
same,Potency,[9],inactive
same,"activity change, positive = activation",[10]; [11],2.59%
same,Potency,[4],inactive
same,Potency,[5],inactive
same,Potency,[6],inactive
same,Potency,[7],inactive
CCN(CC)CCNC(=O)c1cc(S(C)(=O)=O)ccc1OC,Potency,[8],inactive
same,outcome,[1],inactive
same,Potency,[3],inactive
same,Potency,[4],inactive
same,Potency,[6],inactive
same,Potency,[7],inactive
O=c1n(CCO)c(=O)n(CCO)c(=O)n1CCO,Potency,[8],inactive
same,outcome,[1],inactive
same,Potency,[3],inactive
same,Potency,[4],inactive
same,Potency,[7],inactive
Cc1cc(O)cc2c1O[C@](C)(CCC[C@H](C)CCC[C@H](C)CCCC(C)C)CC2,Potency,[8],inactive
same,outcome,[2],inactive
same,Potency,[3],inactive
same,Potency,[9],inactive
same,"activity change, positive = activation",[10]; [11],6.7% [at 42.5 µM]
same,Potency,[4],inactive
same,Potency,[5],inactive
same,Potency,[6],inactive
Nc1nc2c(ncn2COC(CO)CO)c(=O)[nH]1,Potency,[8],inactive
same,outcome,[1],inactive
same,Potency,[6],inactive
O=c1cc(-c2ccccc2)oc2ccccc12,Potency,[8],inactive
same,outcome,[2],inactive
same,Potency,[4],inactive
same,Potency,[6],inactive
same,Potency,[7],inactive
O=C(O)CN(CCOCCOCCN(CC(=O)O)CC(=O)O)CC(=O)O,"activity change, negative = cytotoxicity",[8],-1.26% [at 0.29 µM]
same,activation (H2AX phosphorylation),[1],-0.327% [at 0.582 µM]
same,"activity, negative = inhibition",[9],2.61% [at 0.349 µM]
same,"activity change, positive = activation",[10]; [11],1.46% [at 0.349 µM]
same,"activity change, negative = cytotoxicity",[4],-0.276% [at 0.29 µM]
same,"activity change, negative = cytotoxic",[5],6.99% [at 0.29 µM]
same,cytotoxicity,[6],0.267% [at 0.29 µM]
O=Cc1cccc([N+](=O)[O-])c1,Potency,[8],inactive
same,outcome,[1],inactive
same,"activity change, positive = activation",[10]; [11],-4.24%
same,Potency,[4],inactive
same,Potency,[5],inactive
same,Potency,[6],inactive
same,Potency,[7],inactive
CN(C)CCCN1c2ccccc2CCc2ccc(Cl)cc21,Potency,[8],49 µM (active)
same,Potency,[3],113 µM (active)
same,Potency,[9],68.6 µM (active)
same,"activity change, positive = activation",[10]; at 42.5 µM (top of the series),-18.5%
same,"activity change, positive = activation",[10]; at 92.4 µM (top of the series),-78.1%
same,Potency,[4],49 µM (active) and 23.9 µM (active)
same,Potency,[5],34.7 µM (active) and 21.3 µM (active)
same,Potency,[6],inactive
same,Potency,[7],43.6 µM (active)
CCOC(=O)c1c(C)n(C)c2ccc(O)cc12,Potency,[8],inactive
same,Potency,[3],inactive
same,"activity change, positive = activation",[10]; [11],-9.16% [at 42.5 µM]
same,Potency,[4],inactive
same,Potency,[5],inactive
same,Potency,[6],inactive
same,Potency,[7],inactive
CCN(Cc1ccncc1)C(=O)C(CO)c1ccccc1 (stereo unspecified),Potency,[8],inactive
same,outcome,[1],inactive
same,Potency,[3],inactive
same,Potency,[4],inactive
same,Potency,[6],inactive
same,Potency,[7],inactive
CC(C)NCCCC1(C(N)=O)c2ccccc2-c2ccccc21,Potency,[8],inactive
same,outcome,[1],inactive
same,Potency,[9],inactive
same,"activity change, positive = activation",[10]; [11],9.55% [at 42.5 µM]
same,Potency,[4],inactive
same,Potency,[5],inactive
same,Potency,[6],inactive
same,Potency,[7],inactive
C[C@](N)(Cc1ccc(O)cc1)C(=O)O,"activity change, negative = cytotoxicity",[8],3.27% [at 6.97 µM]
same,activation (H2AX phosphorylation),[1],-0.087% [at 14 µM]
same,"activity, negative = inhibition",[9],3.87% [at 8.39 µM]
same,"activity change, positive = activation",[10]; [11],2.18% [at 8.39 µM]
same,"activity change, negative = cytotoxicity",[4],0.0825% [at 6.97 µM]
same,"activity change, negative = cytotoxic",[5],1.02% [at 6.97 µM]
same,cytotoxicity,[6],5.11% [at 6.97 µM]
same,"activity change, negative = cytotoxic",[7],4.28% [at 6.97 µM]
CCCCCCCCS(=O)(=O)Cl,Potency,[8],inactive
same,outcome,[1],inactive
same,Potency,[9],inactive
same,"activity change, positive = activation",[10]; [11],7.34%
same,Potency,[4],inactive
same,Potency,[5],inactive
same,Potency,[6],inactive
same,Potency,[7],inactive
CCn1nc(C(=O)O)c(=O)c2cc3c(cc21)OCO3,Potency,[8],inactive
same,outcome,[1],inactive
same,Potency,[9],inactive
same,"activity change, positive = activation",[10]; [11],7.18% [at 42.5 µM]
same,Potency,[4],inactive
same,Potency,[5],inactive
same,Potency,[7],inactive
NS(=O)(=O)c1cc2c(cc1Cl)NC(C1CC3C=CC1C3)NS2(=O)=O (stereo unspecified),Potency,[8],inactive
same,outcome,[1],inactive
same,Potency,[4],inactive
same,Potency,[5],inactive
same,Potency,[6],inactive
Brc1c(NC2=NCCN2)ccc2nccnc12,Potency,[8],inactive
same,outcome,[1],inactive
same,Potency,[9],inactive
same,"activity change, positive = activation",[10]; [11],3.51% [at 42.5 µM]
same,Potency,[4],inactive
same,Potency,[5],inactive
same,Potency,[6],inactive
same,Potency,[7],inactive
CCN1CCC[C@H]1CNC(=O)c1cc(S(N)(=O)=O)ccc1OC,Potency,[8],inactive
same,outcome,[1],inactive
same,Potency,[4],inactive
same,Potency,[5],inactive
same,Potency,[7],inactive
N=C(N)c1ccccc1,Potency,[8],inactive
same,outcome,[1],inactive
same,Potency,[3],inactive
same,Potency,[4],inactive
same,Potency,[5],inactive
same,Potency,[7],inactive
CN1CCC(=C2c3ccccc3CC(=O)c3sccc32)CC1,Potency,[8],inactive
same,outcome,[1],inactive
same,Potency,[4],inactive
same,Potency,[5],inactive
same,Potency,[6],inactive
COC(=O)[C@@H](N)Cc1ccc(O)c(O)c1,Potency,[8],inactive
same,Potency,[3],inactive
same,"activity change, positive = activation",[10]; [11],6.86% [at 42.5 µM]
same,Potency,[4],inactive
same,Potency,[6],inactive
same,Potency,[7],inactive
Oc1ccc(C2CNCCc3c2cc(O)c(O)c3Cl)cc1 (stereo unspecified),Potency,[8],inactive
same,outcome,[2],inactive
same,Potency,[3],inactive
same,Potency,[4],inactive
same,Potency,[5],inactive
same,Potency,[7],inactive
